Paper PMC4336329 (PLoS ONE, 2015)
Screen size: about 310,000 compounds; about 14,000 (4.5%) showed an effect of 50% or more. Effects have a minus sign here. The sample as a whole holds a higher share of strong results than the screen did.

Biological target: human ether-à-go-go-related gene (hERG) potassium channel (human, UniProt Q12809)
Assay: primary screen, population patch clamp on CHO cells stably expressing hERG; higher = less effect of the substance
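Note: peak tail current of the secondary pulse compared with the same well before compound.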

Sequence of human ether-à-go-go-related gene (hERG) potassium channel (Q12809 whole entry, looked up): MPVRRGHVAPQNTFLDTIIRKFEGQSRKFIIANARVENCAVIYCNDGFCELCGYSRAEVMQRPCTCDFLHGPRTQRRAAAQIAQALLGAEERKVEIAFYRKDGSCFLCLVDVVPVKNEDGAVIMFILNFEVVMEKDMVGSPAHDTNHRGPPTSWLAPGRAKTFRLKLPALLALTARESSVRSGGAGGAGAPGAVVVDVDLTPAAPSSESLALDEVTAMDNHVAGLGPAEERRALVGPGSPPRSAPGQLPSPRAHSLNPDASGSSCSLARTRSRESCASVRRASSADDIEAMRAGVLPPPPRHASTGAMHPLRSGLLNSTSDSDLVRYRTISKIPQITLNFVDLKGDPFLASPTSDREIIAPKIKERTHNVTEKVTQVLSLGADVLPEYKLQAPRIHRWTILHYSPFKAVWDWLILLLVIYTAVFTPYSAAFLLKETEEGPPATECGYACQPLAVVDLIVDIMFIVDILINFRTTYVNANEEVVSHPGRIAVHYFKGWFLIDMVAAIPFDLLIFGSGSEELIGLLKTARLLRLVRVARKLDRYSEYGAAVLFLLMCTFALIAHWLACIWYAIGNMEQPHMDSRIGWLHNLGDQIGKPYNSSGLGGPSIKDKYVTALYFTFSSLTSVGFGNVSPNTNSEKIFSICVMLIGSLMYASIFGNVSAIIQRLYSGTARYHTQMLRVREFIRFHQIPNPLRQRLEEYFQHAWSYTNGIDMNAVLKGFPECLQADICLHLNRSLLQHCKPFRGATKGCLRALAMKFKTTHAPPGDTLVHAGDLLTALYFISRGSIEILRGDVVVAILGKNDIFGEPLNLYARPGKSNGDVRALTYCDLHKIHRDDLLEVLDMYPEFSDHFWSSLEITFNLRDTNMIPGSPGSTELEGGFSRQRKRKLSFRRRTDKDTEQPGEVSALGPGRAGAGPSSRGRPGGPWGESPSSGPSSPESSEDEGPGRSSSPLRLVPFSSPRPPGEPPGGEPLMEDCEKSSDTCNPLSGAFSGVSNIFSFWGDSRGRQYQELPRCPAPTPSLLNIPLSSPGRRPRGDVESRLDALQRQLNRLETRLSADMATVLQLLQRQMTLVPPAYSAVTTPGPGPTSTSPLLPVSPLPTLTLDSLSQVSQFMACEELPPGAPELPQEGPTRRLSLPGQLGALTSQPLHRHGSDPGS

In order of falling “hERG current change (%, negative = inhibition) at 10uM” value:
1. O=C(NN1C(=O)C2C3C=CC(C4CC34)C2C1=O)c1ccc(Br)cc1 (centres unmarked)  22.8%
2. N/C(=N\OC(=O)c1ccc(OCC(F)(F)F)nc1)c1ccc(Cl)cc1  19.5%
3. CC(=O)Nc1cc2nc(C)n(Cc3ccccc3[N+](=O)[O-])c2nc1C  17.4%
4. Cc1cccc(C(=O)Oc2cc(C)[nH]c(=O)c2[N+](=O)[O-])c1  16.7%
5. Cc1nc(C)c(N)c(=O)[nH]1.Cl  16.3%
6. CCc1cccc(NC(=O)C2CC2c2ccccc2)c1 (centres unmarked)  14.5%
7. CN(C(=O)c1cccnc1)c1nnc(-c2cccnc2)s1  14.4%
8. CCOC(=O)N1CCC(NC(=O)CCC(=O)N2CCOc3ccccc32)CC1  8.3%
9. N#Cc1c(Cl)nsc1NC(=O)c1ccccc1  8.24%
10. O=C(CCC(=O)N1CCOc2ccccc21)NCCCN1CCCCC1  7%
11. CC(C)(C)NC(=O)c1ccc2c(c1)C1C3CCC(C3)C1C(c1ccccc1)N2 (centres unmarked)  5.59%
12. CN1CCN(CCCNC(=O)CCC(=O)N2CCOc3ccccc32)CC1  5.46%
13. CCC1CCCCN1C(=O)CSc1nnc(-c2ccco2)o1 (centres unmarked)  4.11%
14. O=C(CCC(=O)N1CCOc2ccc(Cl)cc21)NCCN1CCOCC1  3.97%
15. COC(=O)c1c(C)[nH]c(C(=O)/C=C/c2ccccc2)c1C  1.52%
16. CN(C/C(O)=C(\C#N)c1ccccc1)C1CCCCC1  -0.409%
17. Cc1cc(OCc2ccc(C(=O)n3cccn3)o2)ccc1Cl  -0.553%
18. Cc1noc(C)c1C(=O)OCC(=O)N1CCN(S(=O)(=O)c2ccc3ccccc3c2)CC1  -0.697%
19. Cc1ccn2c(=O)c(NC(=O)c3cccc4ccccc34)c(C)nc2c1  -1.31%
20. COc1ccc(CC(=O)c2ccc(O)cc2O)cc1  -3.19%
21. CCN1CCN(CCCNC(=O)CCC(=O)N2CCOc3ccc(Cl)cc32)CC1  -5.48%
22. Cc1ccc(S(=O)(=O)NCCC(=O)NCC(c2ccc(F)cc2)N2CCOCC2)cc1 (centres unmarked)  -5.84%
23. O=C(NC1CCCCC1)C1COc2ccccc2O1 (centres unmarked)  -7.19%
24. O=C(C1COc2ccccc2O1)N1CCN(Cc2ccccc2)CC1 (centres unmarked)  -7.63%
25. CN1CCN(c2ccc([N+](=O)[O-])cc2C(=O)N2CCCCC2)CC1  -7.66%
26. C1CCc2nc3c(nc2C1)CCCC3  -10.7%
27. Cc1nc2c(C)cccn2c(=O)c1NC(=O)COc1ccccc1  -12.1%
28. COCc1ccccc1C1=CC(=O)C[C@H](c2ccc(OC)cc2)C1  -12.3%
29. CCN1CCN(CCCNC(=O)CCC(=O)N2CCOc3ccccc32)CC1  -13%
30. C=CCc1c(C)nc(SC)nc1Nc1ccc(C)cc1  -14.3%
31. O=C(CCC(=O)N1CCOc2ccccc21)NC1CCCCCC1  -20.8%
32. CCCCC(=O)OCC(=O)Nc1ccc(OC(F)F)cc1  -21.2%
33. Cc1ccccc1CNC(=O)CCC(=O)N1CCOc2ccc(Cl)cc21  -24.2%
34. O=C(c1ccc(Br)cc1)c1cc([N+](=O)[O-])ccc1N1CCCCC1  -25.3%
35. O=C(c1ccc(Br)cc1)c1cc([N+](=O)[O-])ccc1N1CCOCC1  -30.7%
36. O=C(c1ccc(Cl)cc1)c1cc([N+](=O)[O-])ccc1N1CCOCC1  -32.4%
37. Cc1ccc(S(=O)(=O)N2CCCCC2CCNC(=O)C(=O)NCCc2ccco2)cc1 (centres unmarked)  -33.1%
38. COc1ccc(N2CCN(C(=O)CN3CCN(C(c4ccccc4)c4ccccc4)CC3)CC2)cc1.Cl  -46%
39. O=C(CCC(=O)N1CCOc2ccccc21)NC1CCN(Cc2ccccc2)CC1  -51%
40. Cc1ccc(C)c(N2CCN(CCCNC(=O)CCC(=O)N3CCOc4ccc(Cl)cc43)CC2)c1  -55.9%
41. Cc1ccn2c(=O)c(NC(=O)COc3ccccc3)c(C)nc2c1  -56.9%
42. O=C(NC1CCN(Cc2ccccc2)CC1)C1COc2ccccc2O1 (centres unmarked)  -57.5%
43. O=C(CCC(=O)N1CCOc2ccc(Cl)cc21)NCCCN1CCN(c2ccccc2F)CC1  -66.5%
44. CN1CCN(c2ccc([N+](=O)[O-])cc2C(=O)c2ccc(Cl)cc2)CC1  -67.4%
45. CN1CCN(c2ccc([N+](=O)[O-])cc2C(=O)c2ccc(Br)cc2)CC1  -69.5%
46. O=C(CCC(=O)N1CCOc2ccc(Cl)cc21)NCCCN1CCN(Cc2ccccc2)CC1  -73.2%
47. O=C(CCC(=O)N1CCOc2ccccc21)NCCCN1CCN(Cc2ccccc2)CC1  -79.8%
